From ChEMBL document CHEMBL3988442, “University of Dundee, Small-Polar-MMV Screening Library” (2021) come the findings set out here.

Common to all, as to design: scale not given: direction of the effect not stated beside the values
For test [1], the target named is Protein translocase subunit SecA (Escherichia coli (strain K12)) (UniProt P10408). Nature of the test: Assay to Identify E. coli SecA ATPase Inhibitors. The note with it: 30 µM. It is filed as functional.
The target of test [2] is T1, Ubiquitin-activating enzyme e1, putative (Leishmania donovani (strain BPK282A1)) (UniProt E9BSI1).
T1 sequence (whole entry): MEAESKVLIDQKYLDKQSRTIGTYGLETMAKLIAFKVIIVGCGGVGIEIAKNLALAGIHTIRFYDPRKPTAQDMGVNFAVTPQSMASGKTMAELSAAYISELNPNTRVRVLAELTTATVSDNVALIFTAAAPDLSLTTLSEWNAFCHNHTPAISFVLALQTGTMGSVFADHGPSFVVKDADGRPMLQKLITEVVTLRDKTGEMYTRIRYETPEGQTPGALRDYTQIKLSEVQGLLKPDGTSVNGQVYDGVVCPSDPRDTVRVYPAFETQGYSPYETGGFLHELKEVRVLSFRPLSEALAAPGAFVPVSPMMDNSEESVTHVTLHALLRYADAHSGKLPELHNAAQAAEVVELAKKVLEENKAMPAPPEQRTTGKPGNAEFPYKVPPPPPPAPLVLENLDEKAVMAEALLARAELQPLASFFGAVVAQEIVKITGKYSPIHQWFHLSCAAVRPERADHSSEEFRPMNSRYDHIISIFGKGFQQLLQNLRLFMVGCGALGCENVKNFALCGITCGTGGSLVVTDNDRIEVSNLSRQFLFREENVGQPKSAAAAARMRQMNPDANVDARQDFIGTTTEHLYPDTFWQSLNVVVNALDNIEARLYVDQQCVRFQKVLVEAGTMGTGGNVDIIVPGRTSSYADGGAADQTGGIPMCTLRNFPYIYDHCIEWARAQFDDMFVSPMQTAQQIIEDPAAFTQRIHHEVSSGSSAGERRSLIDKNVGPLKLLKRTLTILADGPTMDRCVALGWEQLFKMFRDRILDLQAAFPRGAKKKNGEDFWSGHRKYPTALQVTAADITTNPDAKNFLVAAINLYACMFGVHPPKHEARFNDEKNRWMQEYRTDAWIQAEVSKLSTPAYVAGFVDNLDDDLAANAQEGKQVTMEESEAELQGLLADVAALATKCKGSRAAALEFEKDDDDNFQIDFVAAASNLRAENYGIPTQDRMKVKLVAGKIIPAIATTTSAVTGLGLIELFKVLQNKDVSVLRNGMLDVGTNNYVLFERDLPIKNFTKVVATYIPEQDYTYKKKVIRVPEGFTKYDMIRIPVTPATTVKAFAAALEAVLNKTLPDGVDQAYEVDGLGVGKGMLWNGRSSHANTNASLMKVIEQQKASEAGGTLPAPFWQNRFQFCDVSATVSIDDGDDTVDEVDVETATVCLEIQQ
As to the kind of experiment: Leishmania donovani Ubiquitin Activating Enzyme (LdE1). It is filed as functional. The note with it: 30 µM.

Test [3] concerns the target AMP-activated protein kinase, AMPK (Homo sapiens) (UniProt P54646+O43741+P54619+Q9UGJ0+Q9Y478+Q13131+Q9UGI9). Nature of the test: AMP-dependent Kinase enzyme assay. An in vitro enzyme assay that detects ADP turnover that is directly proportional to AMPK activity. This uses naive AMPK that is activated during the assay with MK-8722. To be noted: 30 µM. It is filed as functional.

For test [4], the target named is Sialic acid-binding Ig-like lectin 9 (Homo sapiens) (UniProt Q9Y336). Nature of the test: Hs-Siglec9 ALPHAscreen SOP 20170721. The note with it: 10 µM.
Sequence of Sialic acid-binding Ig-like lectin 9 (Homo sapiens) (Q9Y336 whole entry): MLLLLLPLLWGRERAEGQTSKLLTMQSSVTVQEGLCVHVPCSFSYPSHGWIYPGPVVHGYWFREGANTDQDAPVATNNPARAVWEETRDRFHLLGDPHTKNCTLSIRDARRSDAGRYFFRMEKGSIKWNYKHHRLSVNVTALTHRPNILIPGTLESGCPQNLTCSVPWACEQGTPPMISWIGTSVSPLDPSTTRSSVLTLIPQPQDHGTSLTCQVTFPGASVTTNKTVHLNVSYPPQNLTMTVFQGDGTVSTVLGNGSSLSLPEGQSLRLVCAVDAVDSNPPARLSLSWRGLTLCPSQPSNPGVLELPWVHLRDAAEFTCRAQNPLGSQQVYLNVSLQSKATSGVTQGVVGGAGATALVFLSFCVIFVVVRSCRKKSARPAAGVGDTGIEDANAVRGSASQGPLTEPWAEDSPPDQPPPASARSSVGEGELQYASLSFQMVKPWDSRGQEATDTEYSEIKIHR
For another test, the system named is Trypanosoma cruzi. As to the kind of experiment: Trypanosoma cruzi phosphomannomutase and mannose-1-phosphate guanylyltransferase assay. Format: functional. To be noted: 10 µM.
Test [5] deals with T2, Arginase-2, mitochondrial (Homo sapiens) (UniProt P78540).
T2 sequence (whole entry): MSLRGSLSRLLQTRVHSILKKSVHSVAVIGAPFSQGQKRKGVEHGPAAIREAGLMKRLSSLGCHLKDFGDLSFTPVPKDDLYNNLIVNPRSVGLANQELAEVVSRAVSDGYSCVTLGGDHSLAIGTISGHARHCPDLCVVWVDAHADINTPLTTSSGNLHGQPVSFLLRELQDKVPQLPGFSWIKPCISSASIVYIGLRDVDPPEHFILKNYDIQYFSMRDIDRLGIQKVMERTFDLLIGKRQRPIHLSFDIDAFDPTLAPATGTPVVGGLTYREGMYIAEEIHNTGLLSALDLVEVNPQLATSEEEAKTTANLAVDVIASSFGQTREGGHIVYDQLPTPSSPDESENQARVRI
As to the kind of experiment: in vitro enzyme assay to detect the production of urea directly proportional to the activity of Arginase II. Also: in the data most compounds retested in dose-response had high values. It is filed as functional. The note with it: 33.3 µM.

Test [6] concerns the target T3, Proteasome subunit beta (Trypanosoma cruzi) (UniProt O96673).
T3 sequence (whole entry): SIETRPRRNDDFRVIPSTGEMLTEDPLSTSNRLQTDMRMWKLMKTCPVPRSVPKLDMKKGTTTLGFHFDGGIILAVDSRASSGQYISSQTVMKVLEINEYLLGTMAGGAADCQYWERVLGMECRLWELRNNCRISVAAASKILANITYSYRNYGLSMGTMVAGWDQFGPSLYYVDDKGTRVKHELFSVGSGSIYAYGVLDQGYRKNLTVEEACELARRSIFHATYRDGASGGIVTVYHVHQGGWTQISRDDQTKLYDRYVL
As to the kind of experiment: Trypanosoma cruzi proteasome chymotrypsin-like activity (TcProtChymo) assay. Also: in the data most compounds retested in dose-response had high values. It is filed as functional. The note with it: 9.37 µM.

The next test is filed under the species Homo sapiens. As to the kind of experiment: To identify inhibition of the IFN signalling (Jak-Stat) pathway via expression of an eGFP reporter gene under the control of an IFN-stimulated response element (ISRE) containing MxA promoter. It is filed as functional. The note with it: 30 µM. Background: A reporter such as luciferase makes a cellular process visible.

In test [7] the target is T4, Tyrosyl-tRNA synthetase, putative (Trypanosoma cruzi (strain CL Brener)) (UniProt Q4DSP6).
T4 sequence (whole entry): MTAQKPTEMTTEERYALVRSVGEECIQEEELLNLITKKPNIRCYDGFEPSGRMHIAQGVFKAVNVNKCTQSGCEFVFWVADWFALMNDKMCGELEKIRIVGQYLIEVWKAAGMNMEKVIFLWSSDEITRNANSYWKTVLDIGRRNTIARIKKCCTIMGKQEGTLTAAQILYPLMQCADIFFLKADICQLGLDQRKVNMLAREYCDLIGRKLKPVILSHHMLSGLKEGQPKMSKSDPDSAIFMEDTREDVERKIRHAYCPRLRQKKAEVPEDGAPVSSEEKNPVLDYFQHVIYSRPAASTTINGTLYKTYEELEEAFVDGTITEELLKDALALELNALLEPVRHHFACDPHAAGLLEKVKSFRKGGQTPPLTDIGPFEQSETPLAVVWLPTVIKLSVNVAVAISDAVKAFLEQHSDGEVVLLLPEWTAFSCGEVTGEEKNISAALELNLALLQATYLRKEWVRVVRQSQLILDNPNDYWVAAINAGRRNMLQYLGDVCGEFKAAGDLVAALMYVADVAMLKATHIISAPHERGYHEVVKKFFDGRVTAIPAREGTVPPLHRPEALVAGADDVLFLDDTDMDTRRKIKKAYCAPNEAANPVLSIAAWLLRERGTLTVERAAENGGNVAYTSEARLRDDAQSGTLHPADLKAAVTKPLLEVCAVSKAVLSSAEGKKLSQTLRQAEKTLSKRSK
Nature of the test: Trypanosoma cruzi tyrosyl tRNA synthetase (TcYRS) _High Tyrosine SOP. Also: in the data most compounds retested in dose-response had high values. It is filed as functional. To be noted: 30 µM.

In test [8] the target is T4, Tyrosyl-tRNA synthetase, putative (Trypanosoma cruzi (strain CL Brener)). Nature of the test: Trypanosoma cruzi tyrosyl tRNA synthetase (TcYRS) SOP. The note with it: 30 µM. Format: functional.
Test [9] deals with Chromo domain-containing protein 1 (Saccharomyces cerevisiae (strain ATCC 204508 / S288c) (Baker's yeast)) (UniProt P32657). As to the kind of experiment: ScCHD-1 Enzyme Inhibition Assay. Also: in the data most compounds retested in dose-response had high values. Format: functional. The note with it: 30 µM.
Sequence of Chromo domain-containing protein 1 (Saccharomyces cerevisiae (strain ATCC 204508 / S288c) (Baker's yeast)) (P32657 whole entry, the tested form may be a part): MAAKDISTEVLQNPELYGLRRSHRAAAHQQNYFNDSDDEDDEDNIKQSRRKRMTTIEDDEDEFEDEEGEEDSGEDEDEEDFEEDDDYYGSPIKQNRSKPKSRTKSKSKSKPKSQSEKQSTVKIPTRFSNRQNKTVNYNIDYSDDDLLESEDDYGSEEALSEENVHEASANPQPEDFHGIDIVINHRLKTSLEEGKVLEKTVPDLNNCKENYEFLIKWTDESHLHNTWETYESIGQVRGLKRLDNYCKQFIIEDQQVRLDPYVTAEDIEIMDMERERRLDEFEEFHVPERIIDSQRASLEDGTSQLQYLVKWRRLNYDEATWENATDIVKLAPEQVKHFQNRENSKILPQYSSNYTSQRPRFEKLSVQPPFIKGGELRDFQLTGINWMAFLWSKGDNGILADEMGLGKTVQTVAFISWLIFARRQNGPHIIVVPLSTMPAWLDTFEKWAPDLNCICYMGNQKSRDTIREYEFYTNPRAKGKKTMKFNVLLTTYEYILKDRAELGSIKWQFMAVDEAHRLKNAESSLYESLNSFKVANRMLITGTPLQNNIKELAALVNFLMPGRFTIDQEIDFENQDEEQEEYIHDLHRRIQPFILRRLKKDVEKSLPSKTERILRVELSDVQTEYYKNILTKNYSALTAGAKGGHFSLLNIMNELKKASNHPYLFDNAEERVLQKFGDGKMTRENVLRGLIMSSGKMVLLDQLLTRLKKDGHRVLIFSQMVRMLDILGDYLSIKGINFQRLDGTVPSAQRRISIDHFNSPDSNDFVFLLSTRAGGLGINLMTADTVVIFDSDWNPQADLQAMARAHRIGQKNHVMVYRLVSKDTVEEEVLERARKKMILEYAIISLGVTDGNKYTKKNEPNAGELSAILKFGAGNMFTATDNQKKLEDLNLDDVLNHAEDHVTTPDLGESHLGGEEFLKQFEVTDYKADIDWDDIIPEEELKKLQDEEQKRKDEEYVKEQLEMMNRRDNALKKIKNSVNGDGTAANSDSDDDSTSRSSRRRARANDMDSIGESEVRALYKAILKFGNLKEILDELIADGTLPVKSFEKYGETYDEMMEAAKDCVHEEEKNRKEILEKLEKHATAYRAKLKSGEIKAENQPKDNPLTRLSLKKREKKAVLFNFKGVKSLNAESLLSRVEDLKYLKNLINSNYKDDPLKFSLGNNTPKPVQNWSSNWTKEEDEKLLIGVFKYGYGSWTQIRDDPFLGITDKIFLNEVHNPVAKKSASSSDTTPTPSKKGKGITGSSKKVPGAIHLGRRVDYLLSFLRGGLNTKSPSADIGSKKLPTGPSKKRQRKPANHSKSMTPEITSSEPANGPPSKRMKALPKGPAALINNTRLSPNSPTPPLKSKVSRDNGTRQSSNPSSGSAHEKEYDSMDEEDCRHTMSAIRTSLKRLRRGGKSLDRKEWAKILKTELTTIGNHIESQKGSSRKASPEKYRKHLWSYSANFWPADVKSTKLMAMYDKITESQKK

For some of these results: Entries with a potency or affinity are not part of this list.

Sequence of Protein translocase subunit SecA (Escherichia coli (strain K12)) (P10408 whole entry): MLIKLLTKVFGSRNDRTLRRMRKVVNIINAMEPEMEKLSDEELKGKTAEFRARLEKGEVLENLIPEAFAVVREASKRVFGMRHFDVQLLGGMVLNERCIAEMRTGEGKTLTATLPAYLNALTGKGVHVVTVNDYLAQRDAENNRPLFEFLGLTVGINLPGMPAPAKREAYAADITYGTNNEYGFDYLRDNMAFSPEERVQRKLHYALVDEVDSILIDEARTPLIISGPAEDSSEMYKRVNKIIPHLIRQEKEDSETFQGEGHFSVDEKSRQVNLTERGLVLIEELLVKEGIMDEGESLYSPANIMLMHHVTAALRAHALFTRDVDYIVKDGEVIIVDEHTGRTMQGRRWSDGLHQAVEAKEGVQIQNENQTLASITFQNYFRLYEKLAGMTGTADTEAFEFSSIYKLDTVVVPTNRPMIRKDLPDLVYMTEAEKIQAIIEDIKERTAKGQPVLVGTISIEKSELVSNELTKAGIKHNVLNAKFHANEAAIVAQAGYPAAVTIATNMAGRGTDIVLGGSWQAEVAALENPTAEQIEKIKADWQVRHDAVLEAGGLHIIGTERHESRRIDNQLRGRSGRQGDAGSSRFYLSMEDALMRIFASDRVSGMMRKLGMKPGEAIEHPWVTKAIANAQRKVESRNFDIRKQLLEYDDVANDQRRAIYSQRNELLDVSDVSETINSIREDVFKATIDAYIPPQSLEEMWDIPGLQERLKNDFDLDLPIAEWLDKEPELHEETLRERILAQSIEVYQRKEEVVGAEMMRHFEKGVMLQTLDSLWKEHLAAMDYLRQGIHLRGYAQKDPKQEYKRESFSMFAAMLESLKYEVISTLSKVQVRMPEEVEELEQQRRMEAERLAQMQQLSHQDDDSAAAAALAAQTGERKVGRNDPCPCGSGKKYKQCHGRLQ

As for `Cc1ccc(C)n1-c1ccc(C(=O)NCCNc2ncccn2)cc1`, the Percent Effect in test [1] is -1.31%; in test [2], 7.89%; in test [3], -10.7%; in test [4], -3.65%; in the test on Trypanosoma cruzi it was 3.46%; in [5], -6.83%. In addition, the Percent Effect was 15% in [6]; -6.26% in the test filed under Homo sapiens; 9.36% in test [7]; 18.5% in [8]; 0.738% in test [9].

As to `NC(=O)c1cc(C2CCCN(C(=O)CCc3ccsc3)C2)n[nH]1` (stereo not drawn), the Percent Effect in test [1] was -9.05%; in test [2] it was 5.2%; in test [3], 5.08%; in test [4] it was -5.24%; in the test on Trypanosoma cruzi, -5.43%; in test [5], -1.78%. Besides, the Percent Effect in test [6] was -5.57%; in the test listed under Homo sapiens, 30.9%; in test [7], 3.88%; in test [8] it was 7.32%; in [9] it was -4.93%.

As to `COCCn1cc2c(n1)C(CNCc1ccc(F)cc1)OCC2` (stereo not drawn), the Percent Effect was -5.93% in [1]; 8.11% in test [2]; -0.136% in [3]; -5.65% in test [4]; -0.195% in the test on Trypanosoma cruzi; 5.42% in test [5]. Moreover, the Percent Effect is 16.8% in [6]; -4.69% in the test filed under Homo sapiens; 11.9% in [7]; 11% in test [8]; -6.25% in test [9].

`N#CCSCCCN1CCN(C(=O)c2ccc(Cl)cc2)CC1`: the Percent Effect in [1] was -6.76%; in test [2], -8.22%; in [3] it was 6.65%; in test [4], -5.18%; with Trypanosoma cruzi, -3.37%; in test [5], -25.9%. The Percent Effect in test [6] was -2.83%; in the test filed under Homo sapiens, 4.5%; in test [7], -2.08%; in test [8], -3.7%; in [9], 7.74%.

`Cc1ncsc1CN1CC[C@H]2OCC[C@@]2(C(=O)NC(C)C)C1`: the Percent Effect is -3.99% in test [1]; 0% in test [2]; 6.03% in [3]; -6.45% in test [4]; -3.25% in the test on Trypanosoma cruzi; 0.645% in [5]. In addition, the Percent Effect was 0.87% in test [6]; 30.1% in the test filed under Homo sapiens; -1.06% in [7]; -8.97% in test [8]; 0.0917% in [9].

For the compound `CO[C@@H]1CC[C@H]2[C@H]1OCCN2C(=O)C1=CCCC1`, the Percent Effect in test [1] is -3.13%; in test [2] it was 10.4%; in test [3], -1.31%; in [4] it was -0.155%; in the test on Trypanosoma cruzi, -4.83%; in test [5] it was 16.1%. Also, the Percent Effect was 7.49% in test [6]; -1.44% in the test listed under Homo sapiens; -2.12% in test [7]; 14.1% in [8]; -6.88% in [9].

As for `Cc1ccc(C(=O)N2CC[C@@H]3[C@H]2CCC(=O)N3c2ccccc2)o1`, the Percent Effect in test [1] is -2.77%; in test [2], 2.67%; in test [3] it was 14%; in [4], -0.294%; with Trypanosoma cruzi, 0.591%; in [5], 0.233%. For the same compound, the Percent Effect in test [6] was -2.03%; in the test listed under Homo sapiens, 12.1%; in test [7] it was 7.45%; in test [8], 11.5%; in test [9], 1.89%.

Consider `CC(C)(C)c1nc(CN2CCC(c3nc4cc(Cl)ccc4o3)CC2)no1`, for which the Percent Effect in [1] was determined as 0.762%; in [2], 13.5%; in test [3], 3.19%; in test [4], 22.6%; with Trypanosoma cruzi it was 7.92%; in test [5], 4.76%. In addition, the Percent Effect in test [6] is 7.76%; in the test filed under Homo sapiens it was 10.2%; in test [7], 2.65%; in test [8], 0%; in test [9], -5.62%.
